“And” between values parts separate entries of the source, which are not always exact repeats. Equal entries are not always repeated. The whole screen tested about 5,500 compounds, of which about 2,000 (36%) were called active. Inconclusive results (about 18%) are left out. Rule as the data show it: active = normalized growth mostly below about 0.91 (no sharp cut-off); inconclusive = no clear call, values can overlap the other calls; inactive = mostly above about 0.92. Some of the results follow.
Experiment: chemical genetic growth profiling, strain panel (AID 1159580);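 also: tested at 20 µM; growth read once vehicle control cultures reached saturation at 30 °C; 1 = growth at the plate median or of vehicle wells; lower values mean less growth of the strain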
Details: growth OD

Measured: normalized growth

CCCOc1ccccc1-c1nc2n[nH]nc2c(=O)[nH]1
inactive: S. cerevisiae deletion strains, locus YJL187C, strain SWE1 (second series), active compounds read low 0.992 | S. cerevisiae deletion strains, locus YJL187C, strain SWE1, active compounds read low 1 | S. cerevisiae deletion strains, locus YJR043C, strain POL32, active compounds read low 0.995 | S. cerevisiae deletion strains, locus YJR075W, strain HOC1, active compounds read low 0.979 | S. cerevisiae deletion strains, locus YKL009W, strain mrt4, active compounds read low 1 | S. cerevisiae deletion strains, locus YKL068W, active compounds read low 0.999 | S. cerevisiae deletion strains, locus YKL085W, strain MDH1 (second series), active compounds read low 1 | S. cerevisiae deletion strains, locus YKL085W, strain MDH1, active compounds read low 1 | S. cerevisiae deletion strains, locus YKL160W, strain elf1, active compounds read low 0.974 | S. cerevisiae deletion strains, locus YKL190W, strain CNB1, active compounds read low 1 | S. cerevisiae deletion strains, locus YKR001C, strain vps1, active compounds read low 1.01 | S. cerevisiae deletion strains, locus YKR026C, strain gcn3, active compounds read low 1 | S. cerevisiae deletion strains, locus YKR091W, strain srl3, active compounds read low 1 | S. cerevisiae deletion strains, locus YLL001W, strain dnm1, active compounds read low 0.995 | S. cerevisiae deletion strains, locus YLL026W, active compounds read low 1.01 | S. cerevisiae deletion strains, locus YLL041C, strain sdh2, active compounds read low 0.994 | S. cerevisiae deletion strains, locus YLR027C, strain aat2, active compounds read low 1.01 | S. cerevisiae deletion strains, locus YLR039C, strain RIC1, active compounds read low 1.05 | S. cerevisiae deletion strains, locus YLR058C, strain SHM2, active compounds read low 0.997 | S. cerevisiae deletion strains, locus YLR102C, strain apc9, active compounds read low 1.01 | S. cerevisiae deletion strains, locus YLR221C, strain rsa3, active compounds read low 0.995 | S. cerevisiae deletion strains, locus YLR258W, strain gsy2, active compounds read low 1.03 | S. cerevisiae deletion strains, locus YLR262C, strain YPT6 (second series), active compounds read low 0.997 | S. cerevisiae deletion strains, locus YLR262C, strain YPT6, active compounds read low 1.02 | S. cerevisiae deletion strains, locus YLR268W, strain sec22, active compounds read low 1.01 | S. cerevisiae deletion strains, locus YLR320W, strain mms22, active compounds read low 1.02 | S. cerevisiae deletion strains, locus YLR330W, strain CHS5, active compounds read low 1.01 | S. cerevisiae deletion strains, locus YLR342W, strain FKS1 (second series), active compounds read low 1.04 | S. cerevisiae deletion strains, locus YLR342W, strain FKS1, active compounds read low 1.01 | S. cerevisiae deletion strains, locus YLR357W, strain rsc2, active compounds read low 1.01 | S. cerevisiae deletion strains, locus YLR370C, strain arc18, active compounds read low 0.996 | S. cerevisiae deletion strains, locus YLR371W, strain rom2, active compounds read low 1.02 | S. cerevisiae deletion strains, locus YLR384C, strain iki3, active compounds read low 1 | S. cerevisiae deletion strains, locus YLR418C, strain cdc73, active compounds read low 1.02 | S. cerevisiae deletion strains, locus YML016C, strain PPZ1, active compounds read low 1 | S. cerevisiae deletion strains, locus YML032C, strain rad52, active compounds read low 1.02 | S. cerevisiae deletion strains, locus YML120C, strain ndi1, active compounds read low 0.997 | S. cerevisiae deletion strains, locus YML124C, strain tub3, active compounds read low 1 | S. cerevisiae deletion strains, locus YMR058W, strain fet3, active compounds read low 1.01 | S. cerevisiae deletion strains, locus YMR078C, strain ctf18, active compounds read low 1.01 | S. cerevisiae deletion strains, locus YMR125W, strain sto1, active compounds read low 1.01 | S. cerevisiae deletion strains, locus YMR129W, active compounds read low 1 | S. cerevisiae deletion strains, locus YMR205C, strain PFK2, active compounds read low 1.03 | S. cerevisiae deletion strains, locus YMR223W, strain ubp8, active compounds read low 1.01 | S. cerevisiae deletion strains, locus YMR231W, strain pep5, active compounds read low 1.01 | S. cerevisiae deletion strains, locus YMR307W, strain GAS1, active compounds read low 1.08 and 0.984 | S. cerevisiae deletion strains, locus YNL067W, strain RPL9B, active compounds read low 1 | S. cerevisiae deletion strains, locus YNL071W, strain lat1, active compounds read low 1 | S. cerevisiae deletion strains, locus YNL153C, strain GIM3, active compounds read low 1.04 | S. cerevisiae deletion strains, locus YNL175C, strain NOP13, active compounds read low 1.02 | S. cerevisiae deletion strains, locus YNL197C, strain WHI3, active compounds read low 1.01 | S. cerevisiae deletion strains, locus YNL209W, strain ssb2, active compounds read low 1 | S. cerevisiae deletion strains, locus YNL224C, strain SQS1, active compounds read low 1 | S. cerevisiae deletion strains, locus YNL233W, strain BNI4, active compounds read low 0.995 | S. cerevisiae deletion strains, locus YNL248C, strain rpa49, active compounds read low 0.957 | S. cerevisiae deletion strains, locus YNL250W, strain rad50, active compounds read low 1 | S. cerevisiae deletion strains, locus YNL271C, strain bni1, active compounds read low 1.01 | S. cerevisiae deletion strains, locus YNL298W, strain CLA4, active compounds read low 1.02 | S. cerevisiae deletion strains, locus YNL307C, strain MCK1, active compounds read low 1.02 | S. cerevisiae deletion strains, locus YNL322C, strain KRE1 (second series), active compounds read low 0.998 | S. cerevisiae deletion strains, locus YNR049C, strain mso1, active compounds read low 1 | S. cerevisiae deletion strains, locus YNR052C, strain pop2, active compounds read low 1.01 | S. cerevisiae deletion strains, locus YOL006C, strain TOP1, active compounds read low 1 | S. cerevisiae deletion strains, locus YOL012C, strain htz1 1.16 | S. cerevisiae deletion strains, locus YOL147C, strain pex11, active compounds read low 1.01 | S. cerevisiae deletion strains, locus YOR001W, strain rrp6, active compounds read low 0.971 | S. cerevisiae deletion strains, locus YOR061W, strain CKA2, active compounds read low 1.01 | S. cerevisiae deletion strains, locus YOR069W, strain VPS5, active compounds read low 1 | S. cerevisiae deletion strains, locus YOR070C, strain gyp1, active compounds read low 0.999 | S. cerevisiae deletion strains, locus YOR080W, strain dia2, active compounds read low 1.01 | S. cerevisiae deletion strains, locus YOR083W, strain WHI5 (second series), active compounds read low 1.02 | S. cerevisiae deletion strains, locus YOR083W, strain WHI5, active compounds read low 0.962 | S. cerevisiae deletion strains, locus YOR106W, strain vam3, active compounds read low 0.981 | S. cerevisiae deletion strains, locus YOR136W, strain idh2, active compounds read low 1.01 | S. cerevisiae deletion strains, locus YOR144C, strain elg1, active compounds read low 1.01 | S. cerevisiae deletion strains, locus YOR184W, strain ser1, active compounds read low 1.01 | S. cerevisiae deletion strains, locus YOR265W, strain rbl2, active compounds read low 1 | S. cerevisiae deletion strains, locus YOR270C, strain vph1, active compounds read low 0.98 | S. cerevisiae deletion strains, locus YOR290C, strain snf2, active compounds read low 0.992 | S. cerevisiae deletion strains, locus YOR316C, strain cot1, active compounds read low 1.01 | S. cerevisiae deletion strains, locus YPL051W, strain arl3, active compounds read low 0.991 | S. cerevisiae deletion strains, locus YPL078C, strain atp4, active compounds read low 0.981 | S. cerevisiae deletion strains, locus YPL106C, strain sse1, active compounds read low 1.02 | S. cerevisiae deletion strains, locus YPL240C, strain hsp82, active compounds read low 1.01 | S. cerevisiae deletion strains, locus YPR119W, strain clb2, active compounds read low 1.01 | S. cerevisiae deletion strains, locus YPR141C, strain kar3, active compounds read low 1 | S. cerevisiae deletion strains, locus YPR163C, strain tif3, active compounds read low 1.02 | S. cerevisiae deletion strains, locus YPR167C, strain met16, active compounds read low 1.02 | S. cerevisiae deletion strains, strain wtn01, active compounds read low 1.02 | S. cerevisiae strains, strain wild type, active compounds read low 1.01

Source: PubChem BioAssay AID1159580 (chemical genetic matrix, 2015)
